# Screening results as filed in PubChem.
# The list is not random: actives were taken first. Their share in the collection is about 6.9%.
# PLK1 PBD block: blocks phosphopeptide binding to human PLK1 polo-box domain; P53350; Plk1 PBD binding of FITC phosphopeptide, fluorescence polarization; Potency, µM, without a hit: max response, negative = inhibition, usual class: inhibitors; 360,000 tested, 2.8% active; AID 720504; further: series mostly up to about 57 µM; on the % scale 0 is the no-effect control and ±100 the full control effect; nearly all actives have a fitted effect of over 65% in size
# BAZ2B block: inhibitors of human BAZ2B bromodomain. Q9UIF8. AlphaScreen BAZ2B-H3K14Ac peptide displacement. Potency, µM (doses to about 114 µM), for the others: at the highest dose activity change, negative = inhibition, usual class: inhibitors. 360,000 tested, 4.4% active; further: on the % scale 0 is the no-effect control and ±100 the full control effect; nearly all actives have a fitted effect of over 60% in size
# Target sequence (Q9UIF8 whole entry, looked up): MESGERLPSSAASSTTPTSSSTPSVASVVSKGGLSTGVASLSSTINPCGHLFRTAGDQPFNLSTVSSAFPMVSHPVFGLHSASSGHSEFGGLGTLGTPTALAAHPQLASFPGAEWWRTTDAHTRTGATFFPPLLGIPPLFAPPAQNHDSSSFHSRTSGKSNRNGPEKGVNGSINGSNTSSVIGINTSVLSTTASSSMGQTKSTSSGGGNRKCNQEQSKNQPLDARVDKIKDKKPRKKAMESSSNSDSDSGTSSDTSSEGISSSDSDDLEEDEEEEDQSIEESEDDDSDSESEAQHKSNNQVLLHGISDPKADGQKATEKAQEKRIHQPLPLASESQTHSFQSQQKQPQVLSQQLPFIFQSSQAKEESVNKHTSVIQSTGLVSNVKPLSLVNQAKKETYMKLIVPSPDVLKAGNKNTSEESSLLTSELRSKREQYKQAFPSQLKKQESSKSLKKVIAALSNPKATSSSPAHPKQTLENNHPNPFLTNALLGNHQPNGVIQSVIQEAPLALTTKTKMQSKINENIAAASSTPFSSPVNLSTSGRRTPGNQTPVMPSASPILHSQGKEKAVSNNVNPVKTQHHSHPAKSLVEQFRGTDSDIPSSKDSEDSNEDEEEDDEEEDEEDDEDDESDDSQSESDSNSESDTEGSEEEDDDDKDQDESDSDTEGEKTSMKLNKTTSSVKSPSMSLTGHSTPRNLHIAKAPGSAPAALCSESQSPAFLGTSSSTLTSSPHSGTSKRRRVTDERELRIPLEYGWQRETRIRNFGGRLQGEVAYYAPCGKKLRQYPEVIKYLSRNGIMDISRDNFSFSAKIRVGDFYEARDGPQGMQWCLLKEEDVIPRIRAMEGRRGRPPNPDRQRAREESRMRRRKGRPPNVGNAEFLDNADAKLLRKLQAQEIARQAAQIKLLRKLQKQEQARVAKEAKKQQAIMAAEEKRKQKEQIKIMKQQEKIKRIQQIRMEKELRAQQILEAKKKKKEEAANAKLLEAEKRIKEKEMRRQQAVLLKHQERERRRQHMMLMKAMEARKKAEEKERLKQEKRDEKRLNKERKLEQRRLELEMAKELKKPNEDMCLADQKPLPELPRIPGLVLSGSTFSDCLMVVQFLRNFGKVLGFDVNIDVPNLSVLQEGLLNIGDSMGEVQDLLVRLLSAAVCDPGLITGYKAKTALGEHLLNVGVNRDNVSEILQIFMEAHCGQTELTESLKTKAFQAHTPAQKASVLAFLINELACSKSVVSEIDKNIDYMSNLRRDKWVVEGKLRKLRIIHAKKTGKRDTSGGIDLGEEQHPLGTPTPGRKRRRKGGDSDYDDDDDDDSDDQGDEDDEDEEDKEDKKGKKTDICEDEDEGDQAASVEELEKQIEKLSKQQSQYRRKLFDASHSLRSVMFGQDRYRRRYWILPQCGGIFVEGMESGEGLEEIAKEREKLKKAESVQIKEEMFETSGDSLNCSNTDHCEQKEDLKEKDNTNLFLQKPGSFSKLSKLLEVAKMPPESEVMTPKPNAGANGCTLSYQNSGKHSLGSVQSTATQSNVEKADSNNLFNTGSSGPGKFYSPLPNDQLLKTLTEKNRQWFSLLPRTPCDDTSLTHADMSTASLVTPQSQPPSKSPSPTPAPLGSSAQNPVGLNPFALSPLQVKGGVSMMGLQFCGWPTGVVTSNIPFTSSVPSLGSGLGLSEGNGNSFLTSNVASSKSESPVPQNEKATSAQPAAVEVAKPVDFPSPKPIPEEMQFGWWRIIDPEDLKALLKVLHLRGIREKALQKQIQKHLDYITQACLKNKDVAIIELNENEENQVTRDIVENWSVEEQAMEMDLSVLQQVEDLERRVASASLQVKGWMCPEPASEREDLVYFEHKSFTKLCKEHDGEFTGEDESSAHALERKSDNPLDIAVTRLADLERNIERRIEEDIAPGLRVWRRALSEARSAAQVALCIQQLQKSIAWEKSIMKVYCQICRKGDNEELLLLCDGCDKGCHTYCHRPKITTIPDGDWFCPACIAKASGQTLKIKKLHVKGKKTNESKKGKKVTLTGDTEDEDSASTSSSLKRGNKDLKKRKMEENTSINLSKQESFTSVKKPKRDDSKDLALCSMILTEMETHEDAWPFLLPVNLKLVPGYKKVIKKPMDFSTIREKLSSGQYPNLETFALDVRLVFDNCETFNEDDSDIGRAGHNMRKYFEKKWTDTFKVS
#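 BAZ2B 50 nM plus b-H3(5-23)K14Ac 50 nM, PBS pH 7.4/0.01% Tween-20, 30 min RT; compound added (max 110 uM), 30 min RT; streptavidin donor/Ni-chelate acceptor beads 10 ug/mL final, 20 min dark; AlphaScreen read.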
# L3MBTL1 block: blocks human L3MBTL1; AID 485360; Q9Y468; 230,000 tested, 0.66% active; Potency, µM (titrated, usually from 57.1 µM), inactives show at the highest dose activity, negative = inhibition, actives largely listed as inhibitors; AlphaScreen L3MBTL1–H3K9me1 peptide binding; further: on the % scale 0 is the no-effect control and ±100 the full control effect; nearly all actives have a fitted effect of over 60% in size
#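 Displacement of a biotinylated histone H3(1-15) peptide monomethylated at Lys9 (75 nM) from L3MBTL1 (50 nM) was measured by AlphaScreen after a 30 min room-temperature compound incubation; cefsulodin titration served as intraplate control.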
# VDR inh: inhibitors of human vitamin D receptor. VDR-SRC2-3 peptide fluorescence polarization, 2 h. Potency, µM, without a hit: max response, negative = inhibition, actives largely listed as inhibitors. 400,000 tested, 0.93% active. AID 504847; further: on the % scale 0 is the no-effect control and ±100 the full control effect
#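 Measured by FP: displacement of SRC2-3 coactivator peptide from VDR by library compounds, following a two-hour ambient incubation.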
# JMJD2A Tudor inh: JMJD2A Tudor domain (human) inhibition | O75164 | AlphaScreen JMJD2A-Tudor / H3K4me3 peptide binding | Potency, µM (top dose mostly 114 µM), for the others: at the highest dose activity change, negative = inhibition, hits mostly inhibitors | 390,000 tested, 4.4% active | AID 504339; further: on the % scale 0 is the no-effect control and ±100 the full control effect; nearly all actives have a fitted effect of over 50% in size
# HP1b binding inh: blocks HP1-beta chromodomain binding to methylated histone tails; P83916; AlphaScreen HP1-beta / biotin-H3K9me3 peptide binding; Potency, µM (doses to about 114 µM), without a hit: top-dose activity change, negative = inhibition, hits mostly inhibitors; 390,000 tested, 0.56% active; AID 540317; further: nearly all actives have a fitted effect of over 70% in size
#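 Compound inhibition of the preformed complex between 50 nM HP1-beta and 50 nM biotinylated H3K9me3 peptide was read by AlphaScreen. Buffer was PBS pH 7.4 with 0.01% Tween-20. Incubations ran 30 min at room temperature, with 10 ug/mL donor/acceptor beads.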
# An asterisk follows results filed as active; ? = inconclusive; . = no result shown; [ ] = another dose, or the depositor's remark. The call rests on the fitted dose curve; in most records, active means well fitted curve in the direction sought with a large enough effect; inconclusive means small, poorly fitted or top-dose-only effect, or another doubt; inactive means no such curve, though single readings can be large; an effect the other way counts as inactive or inconclusive. Potency means the concentration at half of the fitted maximal effect.
SMILES,PLK1 PBD block,BAZ2B block,L3MBTL1 block,VDR inh,JMJD2A Tudor inh,HP1b binding inh
Cc1cccc(-n2cnc(C(=O)NC3CCCCCC3)c2)n1,24µM*,-2%,2%,-2%,-20%[11.4 µM],22%
O=C(CCCN1CCN(c2ccccc2)CC1)c1ccc(F)cc1,2%,.,.,.,.,.
N#Cc1c(Nc2ccccc2Cl)s[nH]c1=O,?,-4%,51%,?,-16%,30%
COC1=CC(=O)C(OC)=C(OC)C1=O,-14%,.,.,-5%,-5%,32%
CCOc1cc(N2CCOCC2)c(OCC)cc1NC(=O)c1nn(CC)c(=O)c2ccccc12,3%,50µM*,-8%,-16%,50µM*,-40%
COc1ccc(NC(=O)COC(=O)c2ccco2)c([N+](=O)[O-])c1,27µM*,-6%,9%,-5%,-16%,?
COc1cccc(/C=N/Nc2ncnc(Cl)c2N)c1O,0%,7.9µM*,20µM*,5%,-27%,32%
COc1ccc(-n2c(=O)cnc3cnc(Oc4ccccc4)nc32)cc1,.,.,.,-15%,.,.
O=S(=O)(Nc1ccc(O)c(Sc2nc3ccccc3s2)c1)c1ccc(F)cc1,-21%,-30%,5%,-19%,?,11%
COc1cccc(CNS(=O)(=O)c2ccccc2Br)c1OC,19µM*,.,.,?,79µM*,32%
O=C(Nc1ccc(N2CCCC2)c(Cl)c1)c1cccc(-c2cc3ccccc3oc2=O)c1,-1%,-11%,28µM*,10%,-25%,-9%
Cc1ccc(CNC(=O)c2cc3cc(C)ccc3n2C)cc1,.,-6%,.,-1%,-5%,27%
COc1cccc(C(=O)Nc2nnc(-c3cccs3)o2)c1,-4%,?,7%,9%,-13%,50%
O=S(=O)(Nc1nnc(C(F)(F)F)s1)c1ccc(Cl)cc1,-18%,-2%,.,-30%,-6%,9%
CCC(=O)OCCNc1cc(Sc2nc3ccccc3[nH]2)c2nonc2c1[N+](=O)[O-],1.2µM*,-34%,-1%,?,79µM*,?
COc1cccc(NC(=O)COC(=O)c2cc(=O)c3ccccc3o2)c1,-9%,9%,6%,?,-2%,24%
CCOc1ccccc1NS(=O)(=O)c1cnc(N)nc1,.,3%,.,-8%,-14%,23%[57 µM]
O=C(CCN1C(=O)/C(=C\C=C\c2ccccc2)SC1=S)Nc1ccccc1C(=O)O,30µM*,-11%,.,?,45µM*,?
Cc1[nH]c(=S)n(CC2CCCO2)c1C (stereo not drawn),-13%,0%,3%,-18%,28µM*,-16%
CCC(c1nnnn1CCOC)N1CCN(c2nc3ccccc3s2)CC1 (stereo not drawn),-3%,-16%,8%,4%,-6%,36%
O=C1/C(=C/c2cccnc2)SC(=S)N1C1CCS(=O)(=O)C1 (stereo not drawn),-16%,-24%,17%,-21%,-12%,18%
O=C(Nc1ccc(F)cc1)C(c1cc2ccccc2o1)N1CCN(CC(=O)N2CCCC2)CC1 (stereo not drawn),3%,.,.,.,.,.
C[C@H](NC(=O)C1CC(=O)N(c2ccc3c(c2)OCO3)C1)C(=O)NC1CCCCC1 (stereo partly drawn),11µM*,0%,.,?,?,15%
Brc1ccc(-c2nc3ncccn3c2NC2CCCCC2)o1,21µM*,-33%,.,-20%,-34%[57.1 µM],?
CCCCn1c(=O)[nH]c2nc3cc(NC(C)=O)ccc3nc2c1=O,-15%,?,.,6%,-16%,-5%
SMILES,PLK1 PBD block,BAZ2B block,L3MBTL1 block,VDR inh,JMJD2A Tudor inh,HP1b binding inh
O=C(NNc1ncnc2c1cnn2-c1ccccc1)c1cccc(Cl)c1,.,19%,.,4%,-21%,100%
Cc1nc(CC(=O)c2ccc(O)cc2O)cs1,1%,-2%,.,3%,4%,28%
CCOC(=O)c1c(NC(=O)C2C3CCC(O3)C2C(=O)O)sc2c1CCC(CC)C2 (stereo not drawn),?,?,-11%,-5%,-26%,18%
Cc1c(NC(=O)CSc2ccccc2Cl)c(=O)n(-c2ccccc2)n1C,-7%,3%,?,2%,0%,29%
C[N+](C)(C)CCC(=O)c1cccc2ccccc12,.,.,.,2µM*,.,.
COc1ccccc1OCC(=O)NNC(=S)NC(=O)c1ccco1,-27%,55%,.,1%,79µM*,4%
Cc1cccc(CNC(=O)c2cccc(NC(=O)N3CCSc4ncccc43)c2)c1,.,-20%,.,10%,3%,44%
S=c1[nH]c(-c2ccccc2)cn1/N=C/c1cccs1,-2%,-4%,42%,-3%,3.2µM*,23%
c1cn(CCCNC2CCCCCCC2)cn1,0%,.,.,-2%,40µM*,?
Cc1nc2nc(CNC(=O)OC(C)(C)C)nn2c(C)c1CCC(=O)NCc1ccccc1Cl,.,6%,.,-4%,-12%,10%
Clc1cccc(-c2nc3ccccn3c2Nc2ccc3c(c2)OCCO3)c1,.,11µM*,.,-10%,22µM*,?
O=C(O)CCCN1C(=O)/C(=C/c2cn(-c3ccccc3)nc2-c2cccs2)SC1=S,32%,45µM*,.,-11%,14µM*,?
CCOc1ccc2c(c1)NC(c1ccc(OCC)c(OCC)c1)=NC(c1ccc(F)cc1)=N2,.,?,.,5%,25µM*,?
CC1CCCN(Cc2c(O)ccc3c(=O)c(-c4ccccc4Cl)c(C(F)(F)F)oc23)C1 (stereo not drawn),.,7%,.,2%,-19%,22%
CCN(CCCNC(=O)c1[nH]c(C)c(C(C)=O)c1C)c1ccccc1,1%,50µM*,-16%,11%,?,-18%
Cc1ccc(C(=O)N(Cc2ccc(N(C)C)cc2)Cc2ccco2)cc1,.,35µM*,.,17%,40µM*,?
CC(C)C[C@H](NC(=O)C1CC(=O)N(c2ccc3c(c2)OCO3)C1)C(=O)NC1CCCCC1 (stereo partly drawn),1%,-4%,.,1%,-4%,28%
COC(=O)c1c(NC(C)=O)c2c3c(sc2n1Cc1cc(C)ccc1C)CCCC3,.,-4%,.,2%,-18%,4%
Cc1ncc(CO)c(/C=N/NC(=S)Nc2cccc(Cl)c2)c1O,21µM*,13µM*,14µM*,79µM*,56µM*,?
COc1ccc(Cc2n[nH]c(=S)n2Cc2ccccc2)cc1Cl,-21%,?,-12%,-14%,56µM*,-18%
Cc1ccc(C2CC(=O)NC(SCc3ccccc3)=C2C#N)cc1 (stereo not drawn),?,-12%,2%,1%,89µM*,-10%
Cc1cc(C)nc(SCC(=O)NC2CCCC2)n1,-14%,-2%,9%,7%,1%,15%
